According to PubChem BioAssay AID1159580 (chemical genetic matrix, 2015):
Several values for one entry are separate records, joined by “and”; a condition that tells them apart may be missing. Identical values can stand only once. The whole screen tested about 5,500 compounds, of which about 2,000 (36%) were called active. Inconclusive results (about 18%) are left out. Rule as the data show it: active = normalized growth mostly below about 0.91 (no sharp cut-off); inconclusive = no clear call, values can overlap the other calls; inactive = mostly above about 0.92. This is one part of the list.

Test: chemical genetic growth profiling, strain panel (AID 1159580);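 also: tested at 20 µM; growth read once vehicle control cultures reached saturation at 30 °C; 1 = growth at the plate median or of vehicle wells; lower values mean less growth of the strain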
Conditions: S. cerevisiae deletion strains, growth OD

Measured: normalized growth

Cn1c(=O)c2c(ncn2CC(O)CO)n(C)c1=O (configuration not stated)
inactive: locus YAL013W, strain DEP1, hits give low values 1.01 | locus YAL021C, strain ccr4, hits give low values 0.97 | locus YAL026C, strain drs2, hits give low values 0.967 | locus YAL030W, strain snc1, hits give low values 0.989 | locus YBL061C, strain skt5, hits give low values 0.992 | locus YBR009C, strain hhf1, hits give low values 0.982 | locus YBR021W, strain FUR4, hits give low values 1.03 | locus YBR023C, strain chs3, hits give low values 1 | locus YBR171W, strain sec66, hits give low values 0.978 | locus YBR229C, strain ROT2, hits give low values 1.01 | locus YBR231C, strain swc5, hits give low values 1 | locus YBR279W, strain paf1, hits give low values 0.972 | locus YCL011C, strain gbp2, hits give low values 0.99 | locus YCL016C, strain dcc1, hits give low values 1.01 | locus YCL029C, strain bik1, hits give low values 0.96 | locus YCL061C, strain MRC1, hits give low values 1 | locus YCL069W, strain vba3, hits give low values 0.953 | locus YCR088W, strain abp1, hits give low values 0.989 | locus YDL005C, strain med2, hits give low values 0.972 | locus YDL035C, strain GPR1, hits give low values 1.05 | locus YDL040C, strain nat1, hits give low values 0.986 | locus YDL074C, strain BRE1, hits give low values 1.02 | locus YDL101C, strain DUN1, hits give low values 0.995 | locus YDL185W, strain tfp1, hits give low values 0.954 | locus YDL192W, strain arf1, hits give low values 0.972 | locus YDR001C, strain nth1, hits give low values 0.97 | locus YDR069C, strain doa4, hits give low values 0.958 | locus YDR101C, strain arx1, hits give low values 1.01 | locus YDR137W, strain rgp1, hits give low values 0.986 | locus YDR159W, strain sac3, hits give low values 0.942 | locus YDR162C, strain NBP2, hits give low values 1.02 | locus YDR195W, strain ref2 0.951 | locus YDR297W, strain sur2, hits give low values 0.991 | locus YDR318W, strain mcm21, hits give low values 0.977 | locus YDR334W, strain swr1, hits give low values 0.973 | locus YDR335W, strain msn5, hits give low values 0.981 | locus YDR388W, hits give low values 0.988 | locus YDR392W, strain spt3, hits give low values 0.939 | locus YDR502C, strain sam2, hits give low values 0.984 | locus YEL003W, strain gim4, hits give low values 0.981 | locus YEL037C, strain rad23, hits give low values 0.972 | locus YEL061C, strain CIN8 (second series), hits give low values 0.97 | locus YEL061C, strain CIN8, hits give low values 0.997 | locus YER015W, strain faa2, hits give low values 0.993 | locus YER016W, strain bim1, hits give low values 0.951 | locus YER110C, hits give low values 0.943 | locus YER111C, strain swi4, hits give low values 0.988 | locus YER155C, strain BEM2 (second series), hits give low values 0.953 | locus YER155C, strain BEM2, hits give low values 1 | locus YER167W, strain BCK2, hits give low values 0.996 | locus YFR010W, strain ubp6, hits give low values 0.967 | locus YGL078C, strain dbp3, hits give low values 0.978 | locus YGL086W, strain mad1, hits give low values 1.01 | locus YGL167C, strain pmr1, hits give low values 0.989 | locus YGL173C, strain kem1, hits give low values 0.97 | locus YGL227W, strain vid30, hits give low values 0.987 | locus YGL240W, strain doc1, hits give low values 0.973 | locus YGL248W, strain PDE1, hits give low values 0.995 | locus YGL253W, strain hxk2, hits give low values 0.972 | locus YGR078C, strain PAC10, hits give low values 1.01 | locus YGR135W, strain pre9, hits give low values 0.954 | locus YGR252W, strain gcn5, hits give low values 0.987 | locus YHR013C, strain ard1, hits give low values 0.975 | locus YHR027C, strain rpn1, hits give low values 0.981 | locus YHR030C, strain SLT2, hits give low values 1 and 1.02 | locus YHR079C, strain IRE1 (second series), hits give low values 0.968 | locus YHR079C, strain IRE1, hits give low values 1.08 | locus YHR094C, strain hxt1, hits give low values 0.984 | locus YHR129C, strain ARP1, hits give low values 1.01 | locus YHR142W, strain chs7, hits give low values 0.992 | locus YHR200W, strain rpn10, hits give low values 0.97 | locus YIL066C, strain RNR3, hits give low values 1.01 | locus YIL073C, strain SPO22, hits give low values 0.908 | locus YIL125W, strain kgd1, hits give low values 0.992 | locus YIR030C, strain dcg1, hits give low values 0.949 | locus YJL092W, strain hpr5, hits give low values 0.998 | locus YJL095W, strain BCK1 (second series), hits give low values 0.989 | locus YJL095W, strain BCK1, hits give low values 0.982 and 1.02 | locus YJL115W, strain asf1, hits give low values 0.979 | locus YJL129C, strain trk1, hits give low values 0.994 | locus YJL134W, strain LCB3, hits give low values 1 | locus YJL154C, strain vps35, hits give low values 0.972 | locus YJL164C, strain tpk1, hits give low values 0.998 | locus YJL166W, strain qcr8, hits give low values 1.04 | locus YJL168C, strain set2, hits give low values 0.98 | locus YJL187C, strain SWE1 (second series), hits give low values 0.988 | locus YJL187C, strain SWE1, hits give low values 0.981 | locus YJR043C, strain POL32, hits give low values 1.06 | locus YJR066W, strain TOR1, hits give low values 0.952 | locus YKL009W, strain mrt4, hits give low values 0.979 | locus YKL068W, hits give low values 0.982 | locus YKL085W, strain MDH1 (second series), hits give low values 1.01 | locus YKL085W, strain MDH1, hits give low values 1.01 | locus YKL160W, strain elf1, hits give low values 1.06 | locus YKR001C, strain vps1, hits give low values 0.975 | locus YKR026C, strain gcn3, hits give low values 0.974 | locus YKR091W, strain srl3, hits give low values 0.994 | locus YLL001W, strain dnm1, hits give low values 1.03 | locus YLL026W, hits give low values 0.987 | locus YLL041C, strain sdh2, hits give low values 0.979 | locus YLR027C, strain aat2, hits give low values 0.973 | locus YLR039C, strain RIC1, hits give low values 1.01 | locus YLR058C, strain SHM2, hits give low values 0.996 | locus YLR102C, strain apc9, hits give low values 0.975 | locus YLR113W, strain HOG1, hits give low values 1.06 | locus YLR221C, strain rsa3, hits give low values 1.03 | locus YLR258W, strain gsy2, hits give low values 0.985 | locus YLR262C, strain YPT6 (second series), hits give low values 0.991 | locus YLR262C, strain YPT6, hits give low values 0.939 | locus YLR268W, strain sec22, hits give low values 0.966 | locus YLR320W, strain mms22, hits give low values 1.04 | locus YLR330W, strain CHS5, hits give low values 0.999 | locus YLR342W, strain FKS1 (second series), hits give low values 1.08 | locus YLR342W, strain FKS1, hits give low values 0.983 | locus YLR357W, strain rsc2, hits give low values 0.989 | locus YLR370C, strain arc18, hits give low values 0.981 | locus YLR371W, strain rom2, hits give low values 0.963 | locus YLR384C, strain iki3, hits give low values 0.98 | locus YLR418C, strain cdc73, hits give low values 0.996 | locus YML016C, strain PPZ1, hits give low values 1.01 | locus YML032C, strain rad52, hits give low values 0.988 | locus YML120C, strain ndi1, hits give low values 1.01 | locus YML124C, strain tub3, hits give low values 0.988 | locus YMR058W, strain fet3, hits give low values 0.981 | locus YMR078C, strain ctf18, hits give low values 0.966 | locus YMR125W, strain sto1, hits give low values 0.979 | locus YMR129W, hits give low values 0.966 | locus YMR205C, strain PFK2, hits give low values 1.04 | locus YMR223W, strain ubp8, hits give low values 0.973 | locus YMR231W, strain pep5, hits give low values 0.97 | locus YMR307W, strain GAS1, hits give low values 1.05 | locus YNL067W, strain RPL9B, hits give low values 0.97 | locus YNL071W, strain lat1, hits give low values 0.975 | locus YNL128W, strain TEP1, hits give low values 0.969 | locus YNL153C, strain GIM3, hits give low values 1 | locus YNL183C, strain NPR1, hits give low values 0.987 | locus YNL209W, strain ssb2, hits give low values 0.995 | locus YNL233W, strain BNI4, hits give low values 1.01 | locus YNL248C, strain rpa49, hits give low values 0.978 | locus YNL250W, strain rad50, hits give low values 0.974 | locus YNL271C, strain bni1, hits give low values 0.973 | locus YNL298W, strain CLA4, hits give low values 0.969 | locus YNL307C, strain MCK1, hits give low values 0.983 | locus YNL322C, strain KRE1 (second series), hits give low values 0.983 | locus YNL322C, strain KRE1, hits give low values 0.998 | locus YNR049C, strain mso1, hits give low values 0.988 | locus YNR052C, strain pop2, hits give low values 0.969 | locus YOL006C, strain TOP1, hits give low values 0.966 | locus YOL012C, strain htz1 0.82 | locus YOL147C, strain pex11, hits give low values 0.974 | locus YOR001W, strain rrp6, hits give low values 0.93 | locus YOR061W, strain CKA2, hits give low values 1 | locus YOR069W, strain VPS5, hits give low values 1.01 | locus YOR070C, strain gyp1, hits give low values 0.989 | locus YOR080W, strain dia2, hits give low values 0.984 | locus YOR083W, strain WHI5, hits give low values 1.07 | locus YOR106W, strain vam3, hits give low values 1.02 | locus YOR136W, strain idh2, hits give low values 0.976 | locus YOR144C, strain elg1, hits give low values 0.98 | locus YOR184W, strain ser1, hits give low values 0.957 | locus YOR231W, strain MKK1, hits give low values 1.03 | locus YOR265W, strain rbl2, hits give low values 0.986 | locus YOR270C, strain vph1, hits give low values 0.982 | locus YOR290C, strain snf2, hits give low values 0.954 | locus YOR316C, strain cot1, hits give low values 0.959 | locus YPL051W, strain arl3, hits give low values 0.991 | locus YPL055C, strain LGE1, hits give low values 1.01 | locus YPL078C, strain atp4, hits give low values 1.03 | locus YPL106C, strain sse1, hits give low values 1 | locus YPL240C, strain hsp82, hits give low values 0.97 | locus YPL241C, strain CIN2, hits give low values 1 | locus YPL256C, strain CLN2, hits give low values 1.02 | locus YPR119W, strain clb2, hits give low values 0.967 | locus YPR141C, strain kar3, hits give low values 0.95 | locus YPR163C, strain tif3, hits give low values 0.98 | locus YPR167C, strain met16, hits give low values 0.968 | strain wtn01, hits give low values 0.997
